# According to paper PMC4552634, “A New Set of Chemical Starting Points with Plasmodium falciparum Transmission-Blocking Potential for Antimalarial Drug Discovery” (PLoS ONE, 2015):
# Screen size: about 13,000 compounds; about 3,200 (25%) showed an effect of 50% or more. This is one part of the list.
# Test system: P. falciparum stage V gametocytes
# Parameters: BacTiter-Glo ATP luminescence viability of purified stage V gametocytes in 384-well plates, per cent inhibition versus DMSO
# Conditions: 48 h, 5 µM; inhibitor
row,SMILES,% Inhibition [%]
1,COc1ccc2c(=O)ccn(CCN3CCC(NCc4ccc5c(n4)NC(=O)CS5)CC3)c2c1 [TCMDC-141809],-63.52
2,CC1CCC(C(C)C)C(OC(=O)CSc2nnc3c(n2)[nH]c2ccccc23)C1 (stereo not drawn) [TCMDC-124002],54.66
3,CC(=O)Nc1cccc(-c2cn(-c3ccc(OCc4cccc(F)c4)c(Cl)c3)c3ncncc23)c1 [TCMDC-135093],-24.36
4,FC(F)(F)c1ccc2[nH]c(-c3ccc(-c4cccc(CNCC5CCCO5)c4)cc3)nc2c1.O=C(O)C(F)(F)F (centres unmarked) [TCMDC-133095],-18.46
5,Cc1ccc(CNc2ccc3ncc(-c4cccc(C(=O)NCCN(C)C)c4)n3n2)c(C)c1 [TCMDC-136684],104.7
6,O=C(/C=C/c1ccc(Cl)c(Cl)c1)NCCCCCN1CC[C@H](NC(=O)c2ccc3c(c2)OCO3)C1 [TCMDC-139563],17.23
7,COc1ccc(F)cc1-c1ccccc1CNC(=O)CN(C)S(=O)(=O)c1cc(C)cc(Cl)c1C [TCMDC-132302],82.24
8,O=C1COC(c2ccccc2)(c2ccccc2)CN1CC1CCN(Cc2ccc(O)cc2Cl)C1 (stereo not drawn) [TCMDC-136338],44.26
9,Ic1cc(Nc2ncnc3ccsc23)ccc1OCc1ccccc1 [TCMDC-131945],7.84
10,O=C(NCC1CCN(Cc2cccc(C(F)(F)F)c2)C1)c1cc(-c2cccc(Cl)c2)cs1 (centres unmarked) [TCMDC-134485],50.21
11,O=[N+]([O-])c1cccc(CNC2CCN(Cc3ccc(C(F)(F)F)cc3)CC2)c1 [TCMDC-141204],-3.032
12,CC(=O)Nc1ccc(Cl)c(Cl)c1 [TCMDC-125481],-1.69
13,CC[C@H](C)CNC(=O)c1cccc(-c2cccc(CNCC3CNCCCO3)c2)n1 (stereo partly drawn) [TCMDC-134217],48.98
14,O=C(Nc1cccc(-c2ccc(-c3nc4ccccc4[nH]3)s2)c1)c1ccncc1 [TCMDC-136956],6.685
15,CC(C)(CNC(=O)C1CCN(CCOc2ccc(F)c(F)c2)CC1)c1nc(-c2ccc(Cl)c(O)c2)c(-c2ccncc2)[nH]1 [TCMDC-141136],-40.38
16,COc1ccc(-c2cccc(CNC3CCN(CC4Cn5c(=O)ccc6ccc(F)c4c65)CC3)c2)cc1 (stereo not drawn) [TCMDC-134414],-11.45
17,COc1ccc2nccc([C@@H](O)CN3CCC(NCc4cc5c(Cl)cccc5[nH]4)CC3)c2c1 [TCMDC-140695],48.39
18,Cc1cccc2nc(-c3ccc(-c4cccc(NC(=O)CN5CCN(C)CC5)c4)s3)[nH]c12 [TCMDC-136988],20.22
19,Nc1cc(-c2ccc(Br)cc2O)nc2ccccc12 [TCMDC-138932],61.65
20,Cc1[nH]nc2ccc(-c3cc(OC[C@@H](N)Cc4ccccc4)cnc3-c3ccccc3OCc3cccc(F)c3)cc12 [TCMDC-136224],-9.479
21,Cc1cc(=O)c(-c2ccc(Oc3ccc(F)cc3)cc2)c(C)[nH]1 [TCMDC-137535],37.78
22,CC[C@H]1CN2CC[C@H]1C[C@H]2[C@H](O)c1ccnc2ccc(OC)cc12 [TCMDC-123485],-3.295
23,O=C(Cc1cccnc1)N(Cc1ccc(-c2ccc(CNCc3cccnc3)cn2)cc1)C1CCN(Cc2ccccc2)CC1 [TCMDC-141503],73.31
24,c1ccc(CN2CCC(NCc3ccc(-c4ccc(CNCc5cccnc5)cn4)cc3)CC2)cc1 [TCMDC-141613],-15.37

row,SMILES,% Inhibition [%]
1,CN1CCC(NCc2cccc(-c3ccc(S(=O)(=O)NCCN4CCCC4)s3)c2)CC1 [TCMDC-132218],98.17
2,O=C(Nc1cccc(CN2CCCN(Cc3ncc[nH]3)CC2)c1)c1ccc(Cl)c(Cl)c1 [TCMDC-141833],-19.06
3,CC(NCC(O)Cn1c2ccccc2c2ccccc21)c1ccccc1 (stereo not drawn) [TCMDC-124073],13.55
4,O=C(Nc1ccccc1)Nc1cccc(-c2cccc(-c3nc4ccc(F)cc4[nH]3)c2)c1 [TCMDC-133154],-14.02
5,COc1ccc(C(=O)N2CCC3(CC2)C(=O)N(CC(=O)NCC2CCCCC2)CN3c2ccccc2)cc1 [TCMDC-125171],3.565
6,N=C(N)c1nc2ccccc2s1 [TCMDC-123945],9.097
7,COc1ccc2cc(CNCCCCCCNCc3ccc4cc(OC)ccc4c3)ccc2c1 [TCMDC-137797],110.4
8,COC(=O)c1ccccc1COc1ccc(CC2(NC(=O)[C@H](Nc3ccc(C#N)c4ccccc34)C(C)(C)C)CCCC2)cc1 [TCMDC-136783],21.91
9,Cc1noc(C)c1-c1ccc2c(Nc3ccccc3C(C)(C)C)c(C(=O)NCc3ccc(OC(C)C)cc3)cnc2c1.Cl [TCMDC-136370],-53.99
10,COc1ccccc1C1CN(CCNC(=O)c2ncc(C)[nH]2)Cc2ccccc2O1 (stereo not drawn) [TCMDC-124657],-1.409
11,NC(N)=Nc1ccc(OCCCCCOc2ccc(N=C(N)N)cc2Br)c(Br)c1 [TCMDC-137543],77.55
12,CCCCOc1ccc(N2C(N)=NC(N)=NC2(C)C)cc1 [TCMDC-124279],-11.62
13,O=C(NC1CCN(c2ccnc3ccccc23)C1)c1cccc(C(F)(F)F)c1 (centres unmarked) [TCMDC-133580],-5.668
14,O=C(NCCCCN1CCC(c2ccc3c(c2OCC2CC2)CCCC3)CC1)c1ccc(NC(=O)c2ccc(Cl)cc2)cc1 [TCMDC-138584],71.88
15,Cc1noc(-c2ccccc2)c1NC(=O)N1CCN(CCCCCCNC(=O)/C=C/c2ccc(Cl)c(Cl)c2)CC1 [TCMDC-135892],75.05
16,Cc1ccc(NC(=O)Nc2ccccc2F)cc1-c1ccc(C(=O)Nc2ccncc2)cc1 [TCMDC-133706],-10.32
17,O=C(Nc1ccc(OC2CCN(Cc3ccccc3)CC2)c(Cl)c1)c1ccc(F)cc1 [TCMDC-133967],19.46
18,NC(N)=Nc1ccc(CCc2ccc(N=C(N)N)cc2)cc1 [TCMDC-137701],-9.941
19,COc1ccc2nccc([C@H](O)CN3CCC(NCc4ccc5c(c4C)OCCO5)CC3)c2n1 [TCMDC-136066],21.32
20,Cc1cc(C(=O)OCC(N)=O)c(C)n1-c1ccc(F)cc1 [TCMDC-123812],-34.47
21,COc1ccc(-c2nc3nc4ccccc4cc3[nH]2)c(OCC(O)CNC(C)C)c1 (centres unmarked) [TCMDC-137443],26.08
22,N#CCCN1CCN(Cc2cccc(-c3ccc(-c4nc5ccccc5[nH]4)cc3)c2)CC1 [TCMDC-133852],-22.87
23,COc1ccc(-c2nc3ccc(C)nc3nc2-c2ccc(OC)cc2)cc1 [TCMDC-142014],17.71
24,Cc1cc(CNCC(CCNc2cc(=O)c3ccccc3[nH]2)NCc2cc(Br)cc(Br)c2)oc1C (centres unmarked) [TCMDC-140347],61.99

row,SMILES,% Inhibition [%]
1,O=C(NC1CCN(Cc2ccccc2)CC1)c1ccc2c(=O)n(Cc3ccc(Cl)cc3)c(=S)[nH]c2c1 [TCMDC-125694],0.6987
2,O=C(NC1CC1)c1ccc(N2CCOc3ccc(Cl)cc32)s1 [TCMDC-125270],3.185
3,CC(C)CNCc1cccc(-c2cccc(CN(CCN(C)C)C(=O)Nc3ccccc3)c2)c1 [TCMDC-140592],108.6
4,Cc1cc(NC(=O)c2ccco2)ccc1OC1CCN(Cc2ccccc2)CC1 [TCMDC-133965],12.37
5,CN(C)CCNc1cc(-c2ccc3ccccc3c2)nc2ccccc12 [TCMDC-124260],3.28
6,O=C(c1cc2ccccc2o1)N1CCc2cc3nccc(N4CCN5CCC[C@H]5C4)c3cc21 [TCMDC-140037],-9.524
7,NC1CCCN(Cc2cccc(-c3cccc(-c4nc5ccccc5[nH]4)c3)c2)C1 (centres unmarked) [TCMDC-133877],56.31
8,O=c1[nH]c2c(cc1CNC1CCCCC1)c(-c1ccc(F)cc1)nn2-c1ccccc1 [TCMDC-125352],14.87
9,O=C(Nc1ccc(OC2CCN(Cc3ccc(F)cc3)C2)c(Cl)c1)c1ccc(F)cc1 (centres unmarked) [TCMDC-133763],12.34
10,Cc1cc2c(cc1Cl)N(C(=O)Nc1cc(F)cc(-c3cncnc3)c1)CC2 [TCMDC-139052],-4.717
11,CN1CCN(S(=O)(=O)c2cccc(Nc3nccc(N(C)c4ccc5c(c4)nc(NC(=O)c4cccs4)n5C)n3)c2)CC1 [TCMDC-134378],79.98
12,CCN(CC)CCCN(CCCN(CC)CC)c1cc(C)nc(Nc2ccc3cc(Br)ccc3c2)n1 [TCMDC-137611],92.7
13,COc1cc(C(=O)N2CCN(C(C)C)CC2)ccc1CN(C)CCCN1CCN(c2cccc(Cl)c2Cl)CC1 [TCMDC-136519],106.1
14,CCOc1ccnc(=O)[nH]1 [TCMDC-124258],20.67
15,COC(=O)c1ccc(NC(=O)c2ccc(CCN3CCC(c4nc(COCC(F)(F)F)c(-c5ccc(F)cc5)o4)CC3)cc2)cc1 [TCMDC-138133],-17.07
16,Nc1nccc2ccc(OC3CCCCC3)cc12 [TCMDC-136543],27.41
17,CC1Cc2ccccc2N1S(=O)(=O)c1cc(OCC(F)(F)F)ccc1OCC(F)(F)F (centres unmarked) [TCMDC-124044],-9.787
18,CC(=O)CCc1ccc(OCCN(Cc2ccccc2C(F)(F)F)c2ccc(C#N)c(C(F)(F)F)c2)cc1 [TCMDC-135737],23.15
19,Nc1nccc2ccc(-c3ccc(NC(=O)Nc4cc(C(F)(F)F)ccc4F)cc3)cc12 [TCMDC-133422],80.96
20,NC(Cc1ccc(Cl)cc1)=NCCN1CCCCCC1 [TCMDC-137727],39.5
21,COc1ccc2nccc([C@@H](O)CN3CCC(NCc4nc5c(F)cccc5[nH]4)CC3)c2c1 [TCMDC-140760],20.74
22,O=C(NCc1cccc(F)c1)Nc1cccc(-c2cccc(-c3nc4ccc(C(F)(F)F)cc4[nH]3)c2)c1 [TCMDC-133292],-20.5
23,FC(F)(F)COc1ccc(CNCCCCCCNCc2ccc(OCC(F)(F)F)c3ccccc23)c2ccccc12 [TCMDC-137853],131
